A short description of this assay: NCI Yeast Anticancer Drug Screen. Data for the CLN2oe strain (AID 163).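 Further: 0% = growth of vehicle-only control cultures.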 To be noted: S. cerevisiae CLN2oe strain, active compounds read high. The method, then: Growth inhibition of yeast strains with defined genetic alterations is measured as a screen for potential anti-cancer activity. Selected strains with alterations in DNA damage repair or cell cycle control were exposed to compounds and growth inhibition was measured relative to vehicle treated controls. The strain used in this assay is CLN2oe

This is an account of results in PubChem BioAssay (NCI).

Compounds without any hit were thinned out: in the full panel of roughly 79,000, 15% have a hit. A number with no mark means an inactive call. The source made the active and inactive calls. No stated cut-off is given here; in the data, active means growth inhibition above about 70%; inactive means the rest.

For `CCOC(=O)CC1(C(=O)OCC)c2[nH]c3ccccc3c2CCN1Cc1ccccc1` (stereo not given), the growth inhibition (at 1.2 µM) was -1%; the growth inhibition (at 3.7 µM) was 2%; the growth inhibition (at 11.0 µM) is 4%; the growth inhibition (at 33.0 µM) is 12%; the growth inhibition (at 100.0 µM) was 74% (active).
The corresponding values for `COc1cc(C2SCC(=O)N2c2ccc(-c3ccc(-n4c(-c5ccccc5)nc5ccccc5c4=O)cc3)cc2)ccc1O` (stereo not given) are -2%, -2%, -7%, -14% and -14%.
The corresponding values for `COC1=C(OC)C(=O)C(Sc2ccc3ccccc3c2)=CC1=O` are 5%, 19%, 45%, 85% (active) and 87% (active).
In the case of `Cc1nc(-c2cc3cc([N+](=O)[O-])ccc3oc2=O)cs1`, the growth inhibition is -22% (at 1.2 µM); 3% (at 3.7 µM); 8% (at 11.0 µM); 20% (at 33.0 µM); 81% (active) (at 100.0 µM).
The corresponding values for `C=C(C(=C)n1nnc(C(=O)OC)c1C(=O)OC)n1nnc(C(=O)OC)c1C(=O)OC` are -2%, -1%, -4%, 0% and -4%.
`Cc1ccc(CC2(OCCN(C)C)CCC(C(C)(C)C)CC2)cc1` (stereo not given): the growth inhibition is -23% (at 1.2 µM); -18% (at 3.7 µM); -11% (at 11.0 µM); 42% (at 33.0 µM); 98% (active) (at 100.0 µM).
The corresponding values for `c1ccc(CCN2CCc3ccccc3C2)cc1` are -3%, -9%, 12%, 28% and 41%.
The corresponding values for `OCc1ccccc1Cc1ccccc1` are -7%, 0%, -2%, -5% and -7%.
